# Measurements: PubChem BioAssay (NCATS)
# Values joined by “and” are separate entries in the source; they are usually repeats but may differ in a detail not shown here. Equal entries are not always repeated. Results filed as inconclusive are left out. Active and inactive are the calls of the source. Unless noted, the call rests on the fitted dose curve.
# Legend:
# [1] = target: Glucocorticoid receptor (Homo sapiens) (UniProt P04150); assay: qHTS assay for small molecule agonists of glucocorticoid receptor signaling (AID 588532; active means well fitted curve in the direction sought with a large enough effect in the signal ratio, with a control signal flat; the % refers to the signal ratio;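 further: 100% = dexamethasone at 0.1 µM and 0% = DMSO only wells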); details: HeLa MMTV-bla, beta-lactamase ratio, agonist, 18 h; activation: stronger effect = higher value, percent of dexamethasone control, DMSO zero
# Glucocorticoid receptor (Homo sapiens), sequence (P04150 whole entry, looked up): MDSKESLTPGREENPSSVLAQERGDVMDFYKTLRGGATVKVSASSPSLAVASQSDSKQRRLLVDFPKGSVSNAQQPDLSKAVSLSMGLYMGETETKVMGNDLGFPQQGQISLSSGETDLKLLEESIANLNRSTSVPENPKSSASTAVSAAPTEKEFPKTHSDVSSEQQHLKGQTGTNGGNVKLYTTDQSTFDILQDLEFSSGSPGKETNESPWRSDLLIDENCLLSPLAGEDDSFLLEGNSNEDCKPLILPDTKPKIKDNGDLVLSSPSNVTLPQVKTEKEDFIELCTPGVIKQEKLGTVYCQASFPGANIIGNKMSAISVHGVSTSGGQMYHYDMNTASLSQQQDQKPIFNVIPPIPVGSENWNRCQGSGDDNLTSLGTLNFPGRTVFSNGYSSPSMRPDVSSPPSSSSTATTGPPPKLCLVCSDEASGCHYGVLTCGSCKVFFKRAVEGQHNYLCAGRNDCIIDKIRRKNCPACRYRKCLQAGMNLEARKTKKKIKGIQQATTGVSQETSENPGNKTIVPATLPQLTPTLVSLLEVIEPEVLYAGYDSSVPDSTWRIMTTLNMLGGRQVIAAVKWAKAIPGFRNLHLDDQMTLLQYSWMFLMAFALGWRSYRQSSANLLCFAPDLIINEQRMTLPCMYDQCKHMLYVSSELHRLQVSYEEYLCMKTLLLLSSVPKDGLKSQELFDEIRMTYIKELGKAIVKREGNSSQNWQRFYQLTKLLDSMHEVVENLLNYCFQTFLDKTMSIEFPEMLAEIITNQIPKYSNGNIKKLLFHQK
# Summary of the method: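 Cells were plated and rested 3-5 h at 37 C, compounds were added in titration and incubated 18 h, then CCF4 substrate was loaded for 2 h at RT before reading blue/green fluorescence. EC50 came from Hill-equation fitting.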
# [2] = target: Vitamin D3 receptor (Homo sapiens) (UniProt P11473); assay: qHTS assay for small molecule antagonists of vitamin D receptor signaling (AID 588541);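 further: receptor activated by calcitriol during compound treatment; series mostly up to about 77 µM; on the % scale 0 is the no-effect control and ±100 the full control effect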
# Vitamin D3 receptor (Homo sapiens), sequence (P11473 whole entry, looked up): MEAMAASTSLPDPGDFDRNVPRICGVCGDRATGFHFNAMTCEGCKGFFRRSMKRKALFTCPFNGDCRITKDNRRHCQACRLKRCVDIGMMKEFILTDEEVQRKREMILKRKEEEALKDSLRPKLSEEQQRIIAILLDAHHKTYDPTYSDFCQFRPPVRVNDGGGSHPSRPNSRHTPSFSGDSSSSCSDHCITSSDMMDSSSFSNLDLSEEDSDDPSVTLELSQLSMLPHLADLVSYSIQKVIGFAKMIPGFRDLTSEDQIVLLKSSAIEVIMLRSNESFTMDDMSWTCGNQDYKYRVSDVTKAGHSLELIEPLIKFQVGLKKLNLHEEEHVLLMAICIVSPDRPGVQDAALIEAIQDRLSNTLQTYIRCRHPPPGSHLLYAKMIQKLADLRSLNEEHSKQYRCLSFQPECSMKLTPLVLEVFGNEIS
# Summary of the method: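 VDR-UAS-bla HEK293T cells in 2% charcoal-stripped FBS were stimulated with 1-alpha,25-dihydroxyvitamin D3 (3 nM final) plus compound for 16 h at 37 C. The beta-lactamase CCF4 readout was normalized to 50 nM agonist and DMSO, and Hill fits gave IC50.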
# [3] = qHTS assay for small molecule agonists of retinoid X receptor alpha signaling (AID 588544); details: HEK293T RXRa-UAS-bla, beta-lactamase reporter, 18 h; 530 nm emission; further: potency means the concentration at half of the fitted maximal effect;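 on activation: 0% = DMSO basal wells and 100% = reference agonist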
# [4] = target: Retinoic acid receptor RXR-alpha (Homo sapiens) (UniProt P19793); assay: as above
# Retinoic acid receptor RXR-alpha (Homo sapiens), sequence (P19793 whole entry, looked up): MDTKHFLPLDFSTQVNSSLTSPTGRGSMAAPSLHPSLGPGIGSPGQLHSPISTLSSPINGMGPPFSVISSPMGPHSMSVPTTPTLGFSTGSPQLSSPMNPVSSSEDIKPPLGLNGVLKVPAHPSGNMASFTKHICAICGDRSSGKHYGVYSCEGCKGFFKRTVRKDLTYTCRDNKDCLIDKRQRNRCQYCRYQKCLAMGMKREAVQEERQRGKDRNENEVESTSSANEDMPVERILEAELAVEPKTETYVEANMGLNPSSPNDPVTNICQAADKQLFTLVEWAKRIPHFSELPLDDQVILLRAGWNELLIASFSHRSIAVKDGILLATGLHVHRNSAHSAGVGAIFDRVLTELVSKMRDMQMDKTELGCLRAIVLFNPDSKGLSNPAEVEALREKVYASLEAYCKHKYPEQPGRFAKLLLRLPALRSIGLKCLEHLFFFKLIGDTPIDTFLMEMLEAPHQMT
# [5] = target: Peroxisome proliferator-activated receptor delta (Homo sapiens) (UniProt Q03181); assay: qHTS assay for small molecule agonists of peroxisome proliferator-activated receptor delta signaling (AID 588534);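 further: 0% = DMSO basal wells and 100% = positive control agonist at 10 µM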
# Peroxisome proliferator-activated receptor delta (Homo sapiens), sequence (Q03181 whole entry, looked up): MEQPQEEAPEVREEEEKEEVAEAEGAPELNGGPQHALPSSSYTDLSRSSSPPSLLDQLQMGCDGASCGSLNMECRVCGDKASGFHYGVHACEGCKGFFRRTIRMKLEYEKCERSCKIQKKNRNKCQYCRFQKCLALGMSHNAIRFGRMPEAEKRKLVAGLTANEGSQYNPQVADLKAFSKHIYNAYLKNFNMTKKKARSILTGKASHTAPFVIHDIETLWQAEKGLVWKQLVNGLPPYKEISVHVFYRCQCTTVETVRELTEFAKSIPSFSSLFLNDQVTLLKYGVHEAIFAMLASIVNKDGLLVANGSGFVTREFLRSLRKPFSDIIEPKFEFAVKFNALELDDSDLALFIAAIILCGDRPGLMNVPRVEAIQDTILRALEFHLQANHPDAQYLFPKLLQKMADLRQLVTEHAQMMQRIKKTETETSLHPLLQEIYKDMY
# Summary of the method: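 Reporter cells were plated and held 5 hrs at 37 C before compounds were added. After 18 hrs at 37 C, CCF4 dye was loaded for 2 hrs at RT and fluorescence measured.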
# [6] = target: Glucocorticoid receptor (Homo sapiens) (UniProt P04150); assay: qHTS assay for small molecule antagonists of glucocorticoid receptor signaling (AID 588533; active means well fitted inhibition curve with a large enough effect in the signal ratio, with a control signal flat, not every such curve was filed as active; the % refers to the signal ratio; further: on the % scale 0 is the no-effect control and ±100 the full control effect)
# Summary of the method: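 Antagonist-mode qHTS: compound titrations added to GRE-bla HeLa cells, then dexamethasone 2 nM final; 18 h, 37 C. CCF4 FRET fluorescence normalized to dexamethasone and DMSO; IC50 from Hill fit.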
# [7] = target: Vitamin D3 receptor (Homo sapiens) (UniProt P11473); assay: qHTS assay for small molecule agonists of vitamin D receptor signaling (AID 588543);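 further: 0% = DMSO basal and 100% = reference agonist control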
# Summary of the method: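 β-lactamase reporter, VDR-UAS-bla HEK293T, agonist mode. Cells plated 5 h at 37 °C, compound titration 16 h at 37 °C, CCF4 dye 2 h RT, ratio 460/530 nm. Hill fit → EC50, efficacy vs 50 nM 1α,25-(OH)2D3.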
# [8] = target: Thyroid hormone receptor beta (Homo sapiens) (UniProt P10828); assay: qHTS assay for small molecule agonists of thyroid hormone receptor beta signaling (AID 588545)
# Thyroid hormone receptor beta (Homo sapiens), sequence (P10828 whole entry, looked up): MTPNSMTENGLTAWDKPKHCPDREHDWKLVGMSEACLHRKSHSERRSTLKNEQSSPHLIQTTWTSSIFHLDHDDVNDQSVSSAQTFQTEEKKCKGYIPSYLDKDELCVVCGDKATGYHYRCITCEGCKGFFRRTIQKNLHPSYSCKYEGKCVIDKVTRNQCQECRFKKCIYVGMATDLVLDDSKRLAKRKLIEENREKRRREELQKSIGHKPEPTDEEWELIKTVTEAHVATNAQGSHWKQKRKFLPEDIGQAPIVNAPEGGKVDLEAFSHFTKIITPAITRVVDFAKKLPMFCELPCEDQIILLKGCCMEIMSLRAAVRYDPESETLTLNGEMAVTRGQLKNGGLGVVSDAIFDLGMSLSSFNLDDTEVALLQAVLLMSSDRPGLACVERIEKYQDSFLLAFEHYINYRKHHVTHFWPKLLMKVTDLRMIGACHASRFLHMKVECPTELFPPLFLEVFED
# Summary of the method: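 Cells (2500/well) were seeded, incubated 4 hrs at 37 C, dosed with a compound series, incubated 18 hrs, loaded with CCF4 dye for 2 hrs at RT, then read for fluorescence. Data were scaled between DMSO (0%) and 10 nM T3 (100%).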
# [9] = qHTS assay for small molecule antagonists of retinoid X receptor alpha signaling (AID 588546; active means well fitted inhibition curve with a large enough effect in the signal ratio, with a control signal flat, not every such curve was filed as active; the % refers to the signal ratio;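 further: cells stimulated with 9-cis-retinoic acid as agonist; on the % scale 0 is the no-effect control and ±100 the full control effect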); details: HEK293T RXRa-UAS-bla, beta-lactamase ratio, antagonist mode; measured here: W530 green channel, cytotoxicity proxy
# Summary of the method: (§1)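 Beta-lactamase reporter inhibition, read as CCF4 fluorescence ratio (ex 405, em 460/530 nm) after 2 h at RT. HEK293T UAS-bla cells, 2500/well, were stimulated with 9-cis-RA at 500 or 100 nM final alongside test compound for 18 h at 37 C.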
# [10] = target: Retinoic acid receptor RXR-alpha (Homo sapiens) (UniProt P19793); assay: as above; details: HEK293T RXRa-UAS-bla, beta-lactamase ratio, antagonist mode
# Summary of the method: as §1
# [11] = qHTS assay for small molecule agonists of the antioxidant response element (ARE) signaling pathway (AID 651741; active means well fitted activation curve with a large enough effect in the signal ratio; the % refers to the signal ratio; further: potency means the concentration at half of the fitted maximal effect; on activation: % of control where 0% means no effect)
# Summary of the method: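 HepG2 ARE-bla cells plated at 2,000 cells/well and incubated 5 h at 37 C/5% CO2 received 23 nL compound in DMSO. After 16 h at 37 C, LiveBLAzer B/G FRET substrate was applied for 2 h at room temperature and fluorescence read.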
# [12] = qHTS assay for small molecule activators of the p53 signaling pathway (AID 651743; active means well fitted activation curve with a large enough effect in the signal ratio, not every such curve was filed as active; the % refers to the signal ratio; further: series mostly up to about 92 µM; % of control where 0% means no effect); details: HCT-116 p53RE-bla, beta-lactamase FRET ratio, 16 h; activation: stronger effect = higher value
# Summary of the method: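 HCT-116 p53RE-bla, 4,000 cells/well; 5 h settle; cpd/DMSO 16 h, 37 C; LiveBLAzer B/G 2 h RT; fluorescence intensity.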
# [13] = target: Peroxisome proliferator-activated receptor alpha (Homo sapiens) (UniProt Q07869); assay: qHTS assay for small molecule agonists of the peroxisome proliferator-activated receptor alpha (PPARalpha) signaling pathway (AID 651778; active means well fitted curve in the direction sought with a large enough effect; an effect the other way counts as inactive or inconclusive; further: % of control where 0% means no effect); details: PathHunter PPARalpha complementation, chemiluminescence, 6 h; max response: stronger effect = higher value
# Peroxisome proliferator-activated receptor alpha (Homo sapiens), sequence (Q07869 whole entry, looked up, the tested form may be a part): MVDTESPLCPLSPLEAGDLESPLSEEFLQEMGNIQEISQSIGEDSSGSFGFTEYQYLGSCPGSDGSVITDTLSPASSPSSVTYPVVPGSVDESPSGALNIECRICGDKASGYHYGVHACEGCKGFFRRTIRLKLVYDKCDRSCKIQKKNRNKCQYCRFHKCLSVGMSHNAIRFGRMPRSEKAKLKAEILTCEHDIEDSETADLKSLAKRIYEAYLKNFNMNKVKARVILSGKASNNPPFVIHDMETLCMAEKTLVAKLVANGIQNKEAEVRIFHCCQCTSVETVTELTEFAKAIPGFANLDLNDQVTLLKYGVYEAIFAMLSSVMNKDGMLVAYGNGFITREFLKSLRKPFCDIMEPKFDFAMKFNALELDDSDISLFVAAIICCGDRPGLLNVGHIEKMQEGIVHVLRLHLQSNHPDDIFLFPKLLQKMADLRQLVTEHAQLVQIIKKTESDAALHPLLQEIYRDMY
# Summary of the method: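 Enzyme-fragment complementation assay in which ligand-bound PPARalpha translocates and forms an active enzyme that generates chemiluminescence. Cells were plated overnight, exposed to compound for 6 hr at 37 C, and then given detection reagent for 60 min at room temperature.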
# [14] = qHTS assay for small molecule agonists of the antioxidant response element (ARE) signaling pathway measured by Nrf2-dependant transcriptional activity (AID 720636; active means well fitted curve in the direction sought with a large enough effect in the repeat runs; an effect the other way counts as inactive or inconclusive; further: potency means the concentration at half of the fitted maximal effect;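 on activation: HepG2 cells with an ARE-driven luciferase reporter; % of control where 0% means no effect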)
# Summary of the method: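 Cells: ARE-luc HepG2 with Nrf2-responsive luciferase. Medium contained 1% dialyzed FBS. Compound exposure lasted 16 hr at 37 C and 5% CO2, followed by ONE-Glo luciferase detection.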
# [15] = qHTS assay for small molecule agonists of the antioxidant response element (ARE) signaling pathway measured by Nrf2-dependant transcriptional activity - cell viability counter screen (AID 720653; active means well fitted curve in the direction sought with a large enough effect in the repeat runs; an effect the other way counts as inactive or inconclusive; further: on the % scale 0 is the no-effect control and ±100 the full control effect); details: ARE-bla HepG2 viability, CellTiter-Glo ATP luminescence, 16 h; max response: stronger effect = lower value
# Summary of the method: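 ARE-bla HepG2 cells treated with compounds for 16 h at 37C; this counter screen measures viability as intracellular ATP by CellTiter-Glo luminescence after 30 min at room temperature.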
# [16] = qHTS assay for cell viability of HEK293 cells (AID 743288; active means well fitted curve in the direction sought with a large enough effect; an effect the other way counts as inactive or inconclusive; further: on the % scale 0 is the no-effect control and ±100 the full control effect; nearly all actives have a fitted effect of over 50% in size); details: ATP luminescence (CellTiter-Glo), 18 h; max response: stronger effect = lower value
# Summary of the method: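 Environmental chemicals tested in qHTS format against parental HEK293 cells; 18 h treatment, 37 C; read-out ATP luminescence (CellTiter-Glo), 30 min RT development.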
# [17] = qHTS assay for cell viability of the p53RE-bla HCT-116 cell line (AID 743292; active means well fitted curve in the direction sought with a large enough effect; an effect the other way counts as inactive or inconclusive; further: on the % scale 0 is the no-effect control and ±100 the full control effect; nearly all actives have a fitted effect of over 55% in size)
# Summary of the method: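 HCT-116 p53RE-bla cells seeded 4,000/well; 5 h at 37 C; compound (DMSO) added; 16 h at 37 C; CellTiter-Glo added, 30 min RT; luminescence read.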
# [18] = target: Nuclear receptor subfamily 1 group I member 2 (Rattus norvegicus) (UniProt Q9R1A7); assay: qHTS assay for small molecule activators of the rat pregnane X receptor (rPXR) signaling pathway (AID 651751; call rule not given here; further: 0% is about no effect); details: rPXR reporter cells, luciferase (One-Glo), 24 h
# Nuclear receptor subfamily 1 group I member 2 (Rattus norvegicus), sequence (Q9R1A7 whole entry, looked up): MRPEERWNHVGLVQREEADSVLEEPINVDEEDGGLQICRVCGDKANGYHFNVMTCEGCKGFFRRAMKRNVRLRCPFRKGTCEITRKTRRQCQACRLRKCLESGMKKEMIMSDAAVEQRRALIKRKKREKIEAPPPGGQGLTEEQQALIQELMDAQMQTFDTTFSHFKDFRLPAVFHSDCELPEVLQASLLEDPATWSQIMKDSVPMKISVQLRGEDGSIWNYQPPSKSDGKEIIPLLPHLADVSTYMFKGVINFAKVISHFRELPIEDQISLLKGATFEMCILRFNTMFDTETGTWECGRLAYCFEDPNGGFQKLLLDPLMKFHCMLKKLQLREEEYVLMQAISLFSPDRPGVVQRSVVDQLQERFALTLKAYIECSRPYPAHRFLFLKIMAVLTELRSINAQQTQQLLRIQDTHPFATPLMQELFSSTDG
# [19] = qHTS assay for small molecule activators of the human pregnane X receptor (PXR) signaling pathway (AID 720659; call rule not given here; further: 0% is about no effect)
# [20] = target: Peroxisome proliferator-activated receptor gamma (Homo sapiens) (UniProt P37231); assay: qHTS assay for small molecule agonists of peroxisome proliferator-activated receptor gamma signaling (AID 588536; active means well fitted curve in the direction sought with a large enough effect in the signal ratio, with a control signal flat, not every such curve was filed as active; the % refers to the signal ratio;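 further: 0% = DMSO basal wells and 100% = rosiglitazone at 2 µM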)
# Peroxisome proliferator-activated receptor gamma (Homo sapiens), sequence (P37231 whole entry, looked up): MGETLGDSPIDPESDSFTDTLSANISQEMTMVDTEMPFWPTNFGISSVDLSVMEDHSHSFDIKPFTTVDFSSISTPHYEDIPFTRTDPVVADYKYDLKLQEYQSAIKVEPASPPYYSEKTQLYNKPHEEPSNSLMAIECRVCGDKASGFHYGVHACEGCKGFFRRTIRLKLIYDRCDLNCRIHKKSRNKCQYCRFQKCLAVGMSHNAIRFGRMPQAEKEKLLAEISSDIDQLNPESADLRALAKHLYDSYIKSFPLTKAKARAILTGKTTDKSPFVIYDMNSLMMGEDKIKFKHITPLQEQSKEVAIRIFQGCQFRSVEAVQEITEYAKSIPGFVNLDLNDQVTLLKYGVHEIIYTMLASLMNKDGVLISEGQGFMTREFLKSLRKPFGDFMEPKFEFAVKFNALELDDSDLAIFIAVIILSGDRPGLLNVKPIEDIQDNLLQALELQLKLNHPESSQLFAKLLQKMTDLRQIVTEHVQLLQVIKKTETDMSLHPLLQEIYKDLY
# Summary of the method: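 Test agents, titrated, stimulated HEK293 UAS-bla cells overnight (16 h, 37 C). Substrate CCF4 was then added for two hours at room temperature before fluorescence reading.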
# [21] = target: Thyroid hormone receptor beta (Homo sapiens) (UniProt P10828); assay: qHTS assay for small molecule antagonists of thyroid hormone receptor beta signaling (AID 588547; active means well fitted inhibition curve with a large enough effect in the signal ratio, with a control signal flat, not every such curve was filed as active; the % refers to the signal ratio); details: TR-UAS-bla HEK293, beta-lactamase ratio, antagonist mode, 18 h
# Summary of the method: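 TR-UAS-bla GripTite HEK293 cells in 2% charcoal/dextran FBS medium; compounds 0.59 nM to 92 uM with T3 at 0.4nM final, 18 h at 37 C. Beta-lactamase read by CCF4 fluorescence (460/530 nm); Hill fits gave IC50 and efficacy.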
# [22] = qHTS assay for small molecule activators of the nuclear factor-kappa B (NF-kB) signaling pathway (AID 651749; active means well fitted activation curve with a large enough effect in the signal ratio; the % refers to the signal ratio; further: series mostly up to about 77 µM; % of control where 0% means no effect); details: NF-kB-bla ME-180 cells, beta-lactamase FRET ratio, 16 h; activation: stronger effect = higher value
# Summary of the method: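 Incubation lasted 16 hr at 37C in 5% CO2 after 23 nL compound addition to ME-180 NF-kB-bla cells. Activation appears as beta-lactamase-mediated FRET loss.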
# [23] = target: Peroxisome proliferator-activated receptor gamma (Homo sapiens) (UniProt P37231); assay: qHTS assay for small molecule antagonists of peroxisome proliferator-activated receptor gamma signaling (AID 588537; active means well fitted inhibition curve with a large enough effect in the signal ratio, with a control signal flat, not every such curve was filed as active; the % refers to the signal ratio; further: potency means the concentration at half of the fitted maximal effect)
# Summary of the method: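 Step one: plate 3000 HEK293 UAS-bla cells per well in medium with 1% stripped serum and hold 6-6.5 h at 37 C. Step two: add compound and 50 nM agonist for 16 h. Step three: CCF4 loading, fluorescence read.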
# [24] = qHTS assay for environmental chemicals that activate the Aryl hydrocarbon Receptor (AhR) signaling pathway (AID 651777; active means well fitted curve in the direction sought with a large enough effect; an effect the other way counts as inactive or inconclusive; further: % of control where 0% means no effect; nearly all actives have a fitted effect of over 15% in size); details: 1A2-DRE human hepatoma cells, luciferase, 24 h; activation: stronger effect = higher value
# Summary of the method: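 1A2-DRE human hepatoma reporter line; 1,200 cells/well; cmpd or DMSO 24 h, 37 C/5% CO2; One-Glo 30 min RT; luciferase lum.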
smiles,measurement,setting,value
S=C(S)NCCNC(=S)S,activation,[1],-2.17% (inactive)
same,Potency,[2],inactive
same,max response,[3],9.28%
same,Potency,[4],inactive
O=C1NC(=O)c2cc([N+](=O)[O-])ccc21,outcome,[5],inactive
CC(C)(C)OOC(C)(C)CCC(C)(C)OOC(C)(C)C,Potency,[6],inactive
same,Potency,[2],inactive
same,outcome,[7],inactive
same,max response,[3],-2.41%
same,Potency,[4],inactive
same,Potency,[8],inactive
same,max response,[9],-4.8%
same,max response,[10],-1.22% (inactive)
same,Potency,[11],inactive
same,activation,[12],2.86% (inactive)
same,max response,[13],0.675% (inactive)
same,Potency,[14],inactive
same,max response,[15],-14% (inactive)
same,max response,[16],0.0033% (inactive)
same,Potency,[17],inactive
same,max response,[18],-1.16% (inactive)
same,outcome,[19],inactive
COc1cc(OC)nc(Sc2cccc(Cl)c2C(=O)O)n1,activation,[1],5.02% (inactive)
same,Potency,[6],inactive
same,Potency,[20],inactive
same,Potency,[2],inactive
same,max response,[3],-16.4%
same,Potency,[4],inactive
same,max response,[9],-2.85%
same,max response,[10],-5.7% (inactive)
same,activity change % (negative = inhibition),[21],6.23% (inactive)
same,Potency,[11],inactive
same,activation,[12],-0.496% (inactive)
same,activation,[22],0.833% (inactive)
same,max response,[13],-1.08% (inactive)
same,Potency,[14],inactive
same,max response,[15],-2.11% (inactive)
same,max response,[16],-8.52% (inactive)
same,Potency,[17],inactive
same,max response,[18],3.18% (inactive)
same,outcome,[19],inactive
CCOC(=O)C1=NN(c2ccc(Cl)cc2Cl)C(C)(C(=O)OCC)C1 (stereo not given),outcome,[5],inactive
Cc1cc(Nc2ccc(O)cc2)ccc1N,outcome,[5],inactive
N#Cc1c[nH]cc1-c1cccc2c1OC(F)(F)O2,activation,[1],-6.3% (inactive)
same,outcome,[5],inactive
same,Potency,[23],31.6 µM (active)
same,max response,[3],-13.3%
same,Potency,[4],2.24 µM (active)
same,Potency,[8],inactive
same,activation,[22],-3.39% (inactive)
same,max response,[13],-0.738% (inactive)
same,Potency,[14],inactive
same,max response,[15],-6.59% (inactive)
same,max response,[16],-14.2% (inactive)
same,Potency,[17],inactive
S=C([S-])NCCNC(=S)[S-].S=C([S-])NCCNC(=S)[S-].[Mn+2].[Zn+2],activation,[1],13.6% (inactive)
same,Potency,[2],inactive
CCOP(=S)(OCC)OC(Cl)C(Cl)(Cl)Cl (stereo not given),activation,[1],11.6% (inactive)
same,Potency,[6],inactive
same,outcome,[5],inactive
same,Potency,[20],inactive
same,Potency,[23],inactive
same,Potency,[2],inactive
same,outcome,[7],inactive
same,max response,[9],-12.5%
same,max response,[10],-15% (inactive)
same,activity change % (negative = inhibition),[21],7.52% (inactive)
same,activation,[12],-0.781% (inactive)
same,activation,[22],0.0553% (inactive)
same,activation,[24],0.044% (inactive)
same,max response,[13],-1.33% (inactive)
same,Potency,[14],inactive
same,max response,[15],-3.95% (inactive)
same,max response,[16],-12.8% (inactive)
same,Potency,[17],inactive
same,max response,[18],0.487% (inactive)
same,outcome,[19],inactive
S=C([S-])NCCNC(=S)[S-].[Mn+2],activation,[1],-3.05% (inactive)
same,Potency,[11],30.6 µM (active) and 27.3 µM (active)
same,Potency,[14],61.1 µM (active)
